One experiment concerns the target C1orf64. The experiment in a line: pooled miR-30 sensor sort-seq; sequence = guide strand. The following applies: shRNA.
The sequence ATGTAAGTCTTCATTGGTGGGG yielded a sensor-assay potency score (higher = more potent) of -0.782.
Turning to TTGAAGACCTCACAGGCGCAGC, the sensor-assay potency score (higher = more potent) is -1.07.
Same read-out and setting: the same measure for TTCCCCACAGAACACGATGTAA: -1.15.
Regarding ATTGGTGGGGTGACAAGCCCTC, the sensor-assay potency score (higher = more potent) was -0.204.
Same read-out and setting: the same measure for TGTAAGTCTTCATTGGTGGGGT: 0.329; for TTAGCCTCGGGAACCTCCTGGG: -0.502; for TTCAGTGAGTCCTTGACTGTTC: 0.426.
Take TCAATAACAAAAGTCAGGTGAG: the sensor-assay potency score (higher = more potent) was -0.224.
On the same count and under the same terms, the same measure for TAAGTCTTCATTGGTGGGGTGA: -0.373.
Still for that read-out and setting: then TAGCCTCGGGAACCTCCTGGGG, with -1.66.
The same measure, in the same setting: then AAGTTGAAGACCTCACAGGCGC, with -0.73; and TTTCAGTGAGTCCTTGACTGTT, with -0.901.

The target of another experiment is C1orf84. The experiment is described as above. The following applies: shRNA.
Sequence TTTCATTAACAGGAACACCTGC gave a sensor-assay potency score (higher = more potent) of 0.405.
TCATCAAACAAGATCTCCCCTG returned a sensor-assay potency score (higher = more potent) of -0.444.
Take ATTAACAGGAACACCTGCCCAG: the sensor-assay potency score (higher = more potent) turned out to be 0.146.
Same read-out and setting: then TTAACAGGAACACCTGCCCAGC, with -1.3; and TTGGTGCAGATGACTGAGGAAC, with -1.39.
Sequence TTCATTAACAGGAACACCTGCC had a sensor-assay potency score (higher = more potent) of 0.858.
TTACATAGATCTCAGGCTGGAA gave a sensor-assay potency score (higher = more potent) of -0.261.
Sequence TCCAACTCAATGACAAACCGAT had a sensor-assay potency score (higher = more potent) of -0.656.
Turning to TTCATCAAACAAGATCTCCCCT, the sensor-assay potency score (higher = more potent) stood at 0.55.
As to TAGTTACATAGATCTCAGGCTG, the sensor-assay potency score (higher = more potent) was -0.122.
On the same count and under the same terms, the same measure for TTCCTGTTCAGACAGCATCTCC: -0.954.

A further experiment has as its target C20orf112. Described as above. Particulars: shRNA.
TTCTTGTCTCGCTCTCACAGGC yielded a sensor-assay potency score (higher = more potent) of -0.87.
On to TTGATGGAATCGTAGCTCCCAG, for which the sensor-assay potency score (higher = more potent) was -1.02.
On the same count and under the same terms, then TTGACTGTGGAGGTTCTGCGGG, with -0.683; and ATTGTCCTCATGGTCATCGTGG, with -0.617; and TTCATCTTGTCATTGTCCTCAT, with 0.226.
Same read-out and setting: the same measure for TTGTCTCGCTCTCACAGGCAGC: -1.65; for TTTCTTGTCTCGCTCTCACAGG: -0.96.
Same read-out and setting: the same measure for ATCGTCGTCATCATCTGCCGTC: -0.187.
In the case of TAGATCTCTAGACGCATCCGCT, the sensor-assay potency score (higher = more potent) was 0.0864.
Regarding TTCATCTGCAGAGCGCAGCAGG, the sensor-assay potency score (higher = more potent) was -0.526.
As for TTTCATGCTGAGGTCCGTGGGC, the sensor-assay potency score (higher = more potent) was -0.763.
For TCGTCATCATCTGCCGTCGGGG, the sensor-assay potency score (higher = more potent) was -1.61.

The next experiment deals with C20orf54. The experiment is described as above. Particulars: shRNA.
The sequence ATCTCAGTGACATTGACGCAGG gave a sensor-assay potency score (higher = more potent) of -1.25.
In the case of TTCTCCTCTAGATACCCCTGGC, the sensor-assay potency score (higher = more potent) is -0.528.
TATCGTTATCTGCTTGTCTTGT yielded a sensor-assay potency score (higher = more potent) of 0.0273.
Regarding TTGCAGAAGTCCGCGGACGAGA, the sensor-assay potency score (higher = more potent) is -1.3.

The record behind these values is the OligoGym collection.
Also: reference of the scale not given here.
